# TRPML1 inh = qHTS for Inhibitors of the Human Mucolipin Transient Receptor Potential 1 (TRPML1); AID 624415, 2012; activity change, negative = inhibition, % (test concentration not listed); 390,000 tested, 0.02% active; Mucolipin-1 (Homo sapiens), Q9GZU1; TRPML1-inducible cells, Ca2+ dye fluorescence, FDSS; active compounds read low; inhibition of EC80 agonist-evoked calcium signal; in the data active = activity change below about -50%; inconclusive = between about -30% and that limit;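 note: stimulus is agonist 54-4 at its EC80 concentration; % is set by controls: 0 for no effect and ±100 for the full control effect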
# Target sequence (Q9GZU1 whole entry, looked up): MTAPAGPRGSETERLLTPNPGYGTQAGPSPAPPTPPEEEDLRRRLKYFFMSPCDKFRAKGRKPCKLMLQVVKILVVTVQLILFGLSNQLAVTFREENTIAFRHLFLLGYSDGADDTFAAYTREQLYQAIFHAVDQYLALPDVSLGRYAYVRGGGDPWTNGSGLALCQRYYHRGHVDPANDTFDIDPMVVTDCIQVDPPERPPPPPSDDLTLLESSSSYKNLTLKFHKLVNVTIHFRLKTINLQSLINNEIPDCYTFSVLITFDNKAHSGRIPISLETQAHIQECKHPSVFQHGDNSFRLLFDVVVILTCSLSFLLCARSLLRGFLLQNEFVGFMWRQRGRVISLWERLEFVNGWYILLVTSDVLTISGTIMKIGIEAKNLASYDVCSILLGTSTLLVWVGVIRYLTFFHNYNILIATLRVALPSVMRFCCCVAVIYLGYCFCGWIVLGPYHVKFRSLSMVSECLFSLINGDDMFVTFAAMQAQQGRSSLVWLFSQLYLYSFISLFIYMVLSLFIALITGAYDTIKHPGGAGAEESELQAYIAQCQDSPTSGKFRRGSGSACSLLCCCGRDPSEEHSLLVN
#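 Tet-induced TRPML1-DL cells loaded with Ca8 no-wash calcium dye were read kinetically on FDSS. Compound addition was followed by EC80 agonist 54-4 (4 uM final); inhibition was read over 110 s.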
# TRPML1 ag = qHTS for Agonists of the Human Mucolipin Transient Receptor Potential 1 (TRPML1) | activation, % (no concentration beside the values) | AID 624414, 2012 | Mucolipin-1 (Homo sapiens), Q9GZU1 | TRPML1-expressing cells, Ca2+ dye fluorescence, FDSS | 410,000 tested, 0.12% active; in the data active = activation above about 50%; inconclusive = mostly about 30% to 49%; note: 0% is about no effect
#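 Tetracycline-induced TRPML1-DL cells are seeded and incubated overnight before loading with a no-wash Ca2+ dye and quencher. Agonist activity is taken from the 110 s fluorescence read following compound pin-transfer on an FDSS, before EC80 54-4 challenge.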
# DRD3 agonist = qHTS of D3 Dopamine Receptor Agonist: qHTS. D(3) dopamine receptor (Homo sapiens), P35462. D3R DiscoveRx beta-arrestin cells, luminescence, 90 min. max activation, %. 410,000 tested, 0.58% active. AID 652048, 2013; in the data active = max activation above about 30%; note: 0% is about no effect
#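 Agonist mode: compounds and dopamine controls were applied to plated cells for 90 min at 37 degrees C after an overnight attachment at 1500 cells/well. Luminescent read-out followed 30 - 60 minutes at room temperature with DiscoveRx detection reagent.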
# DRD3 antagonist = qHTS of D3 Dopamine Receptor Antagonist: qHTS; D3R cells, DiscoveRx beta-arrestin luminescence, antagonist mode; active compounds read low; 360,000 tested, 2.5% active; max response, negative = inhibition, %; AID 652054, 2013; in the data active = max response below about -50%; inconclusive = no clear call, values can overlap the other calls; note: % is set by controls: 0 for no effect and ±100 for the full control effect
#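 Cells expressing the human receptor were seeded at 1500 cells/well, incubated overnight at 37 degrees C in 5% CO2, then exposed to library compounds with dopamine controls for 90 minutes at 37 degrees C before luminescent detection.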
# * marks the source's active call; other numbers are inactive results; ? = inconclusive; nt = not tested or not shown; ! = not confirmed by another sample. Hits are enriched below; roughly 2.9% of the tested compounds scored in any of these assays.
SMILES,TRPML1 inh,TRPML1 ag,DRD3 agonist,DRD3 antagonist
O=C(c1cc(F)c(F)c(F)c1F)N1CCN(Cc2ccc3c(c2)OCO3)CC1,-13,1,-3,9
CCOc1ccc(NC(=O)Cn2c(=O)n(Cc3ccccc3)c(=O)c3sc4ccccc4c32)cc1,12,-1,1,nt
COc1ccc(COCC(O)CN2CCc3ccccc3C2)cc1OC (stereo not given),3,0,-36,-61*
C(=C1C=c2ccccc2=C1)c1ccc(N=Nc2ccc(C=C3C=c4ccccc4=C3)cc2)cc1,nt,0,nt,nt
CCOC(=O)N1CCN(S(=O)(=O)c2ccc(C(=O)Nc3nnc(C)o3)cc2)CC1,-7,0,-17,-51*
CC(=O)c1ccc(NC(=O)COC(=O)c2ccccc2Nc2ccccc2)cc1,13,3,-1,-51*
CCN(CC)S(=O)(=O)c1ccc2c(c1)N(CC(=O)Nc1cccc(C#N)c1)C(=O)CO2,-9,0,-16,nt
C1=Cc2ccccc2/C1=C\c1ccc2c(c1)OCO2,nt,0,nt,nt
CC1CCN2c3ccccc3CC3(C(=O)OC(C)(C)OC3=O)C2C1 (stereo not given),nt,-1,nt,nt
O=C(NCc1ccccc1C(F)(F)F)c1cccc2c1C(=O)c1ccc(N3CCCCC3)cc1S2(=O)=O,7,5,33*,56
COc1ccc(-c2sc3cc4c(cc3c2C#Cc2cncn2C)OCO4)cc1,-10,0,-5,-1
COc1ccc(/C=C2\CCc3ccccc3C2=O)cc1Cn1nc(C)cc1C,33,0,1,-79*
O=C(NCCN1CCC(Cc2ccccc2)CC1)C1CCN(S(=O)(=O)N2CCC3(CC2)OCCO3)CC1,36,0,-7,-50*
COc1ccc(/C=N\NC(=O)C2COc3ccccc3O2)cc1O (stereo not given),nt,nt,-9,-24
Cc1ccccc1NC(=O)/C=C/c1ccc([N+](=O)[O-])s1,37,0,-9,-51*
CN1CCN(C2=Nc3ccccc3Cc3ccccc32)CC1,nt,nt,-23,nt
COC(=O)CC1c2cc(OC)c(OC)cc2CCN1C(=O)Nc1ccc(C)cc1Cl (stereo not given),-16,1,-21,nt
Cn1nccc1C(=O)Nc1sc2c(c1C#N)CCCC2,7,1,1,-17
CC1Cc2ccccc2C[N+]1(C)CC(=O)c1cccc([N+](=O)[O-])c1 (stereo not given),nt,0,nt,nt
CC12CCC(C(=O)N(CCCCN3CCN(c4ccccn4)CC3)C1=O)C2(C)C (stereo not given),6,-1,86*,-11
CC(C)CNC(=O)COC(=O)c1c2c(nc3ccccc13)/C(=C/c1cccs1)CC2,-5,2,-6,7
CCN(CC(=O)Nc1ccc(NC(C)=O)cc1)CC(=O)Nc1ccc(Cl)c(Cl)c1,-3,-1,-26,-60*
CC(C)(c1cc(Cl)c(O)c(CN2CCOCC2)c1)c1cc(Cl)c(O)c(CN2CCOCC2)c1,-1,-1,-7,-25
Nc1nc(NC2CC2)c2ncn([C@@H]3C=C[C@@H](CO)C3)c2n1,nt,nt,6,nt
CC(Sc1nnc(Cc2cccs2)n1C1CCCCC1)C(N)=O (stereo not given),14,1,-2,-23
SMILES,TRPML1 inh,TRPML1 ag,DRD3 agonist,DRD3 antagonist
CC(C)c1ccc(NC2(C#N)C(=O)Nc3ccccc32)cc1 (stereo not given),-15,-1,-7,-53*
CCCCC(CC)CNC(=O)c1ccc2c(=O)n(CCOC)c(=O)[nH]c2c1 (stereo not given),-18,1,-1,nt
Cc1ccc(C(=O)CSc2nc(C)cc(=O)[nH]2)cc1,-8,0,5,4
COc1cc(OC)c(/C=C/c2ccc3ccccc3[n+]2C)c(OC)c1,nt,3,nt,nt
Cc1nn(-c2ccccc2)c(C)c1NC(=O)COc1ccc2ccccc2c1,9,6,31*,21
COc1ccc(S(N)(=O)=O)cc1C(=O)NCCCN1CCN(c2ccc(C)cc2)CC1,1,-1,-10,-71*
CCN(CCCn1c(=S)[nH]c2ncccc2c1=O)c1ccccc1,-1,0,-9,8
CCCN1CCC(NC(=O)CCc2nnc(-c3ccccc3)o2)CC1,-11,0,-6,-53*
CC(=O)N[C@@H](C=O)[C@H](O)[C@H](O)[C@@H](O)CO,nt,nt,-1,nt
CCn1cc(C(=O)OCC(=O)OC2CC(C)CCC2C(C)C)c(=O)c2ccc(C)nc21 (stereo not given),-3,2,-1,-81*
COC[C@H](c1ccc(C(F)(F)F)cc1)N1CCN(C2(C)CCN(C(=O)c3c(C)ncnc3C)CC2)C[C@H]1C,nt,nt,13,nt
c1csc(-c2csc3ncnc(NCCCN4CCOCC4)c23)c1,12,2,-17,-56*
CCN(CC)c1ccc(C(=O)NCc2ccc3c(c2)CCN3C(=O)c2ccc(F)cc2)cc1,5,0,-4,nt
COc1ccc(C(=O)NNC2=Nc3cccc4cccc2c34)cc1,6,0,-12,-68*
Clc1cccc2c1Sc1ccccc1CC2N1CCNCC1 (stereo not given),6,0,-36,-55*
COc1cc(OC)c(OC)cc1/C=C/c1nccc2ccccc12,nt,0,nt,nt
O=C(CCC1COc2ccccc2O1)Nc1ccccn1 (stereo not given),-12,0,-1,-4
C=CCn1c(-c2cc(OC)cc(OC)c2)n[nH]c1=S,-2,0,-1,-59*
COc1ccc(C(NC(=O)C2CCN(CCOc3ccc(Cl)cc3Cl)CC2)c2ccccc2C)cn1 (stereo not given),nt,1,-11,-77*
Cc1ccccc1CS(=O)(=O)c1ncc(Cl)c(C(=O)Nc2ccc(F)cc2)n1,-11,3,-2,-84*
Cc1ccc2c(c1)C(C)CC(C)(C)N2C(=O)NC1CCCCC1 (stereo not given),8,-1,8,-54*
COc1ccccc1CNS(=O)(=O)c1cc(C)ccc1OC,-5,0,1,36
O=C(NN=C(c1ccccc1)c1ccccc1)C(CCl)C1CCCCC1 (stereo not given),15,0,3,-51*
COc1cc2[nH]c(=O)n(CCC(=O)NCCCN3CCN(c4ccccc4F)CC3)c(=O)c2cc1OC,24,-1,30*,?
COc1ccc2cc(CNc3ccc(C)cc3)c(=O)n(CC(=O)Nc3ccc(OC)c(Cl)c3)c2c1,-1,2,7,nt
Nc1ccc(C#Cc2ccc3oc4ccccc4c(=O)c3c2)cc1,-7,0,59*,169

# Source: PubChem BioAssay
